Values joined by “and” are separate entries in the source; they are usually repeats but may differ in a detail not shown here. Identical values can stand only once. Inconclusive results are not listed. Values without a mark were called inactive. Active and inactive are the calls of the source. Calls come from the whole dose curve; as a rule, active = well fitted curve in the direction sought with a large enough effect; inconclusive = small, poorly fitted or top-dose-only effect, or another doubt; inactive = no such curve, though single readings can be large; an effect the other way counts as inactive or inconclusive.
How the values were obtained:
[1] = molecular target: Cellular tumor antigen p53 (Homo sapiens) (UniProt P04637); test: Primary qHTS for small molecule compounds that upregulate eGFP-tagged delta133p53alpha (in N-terminal) cells. (AID 2060322); settings: NCI-H358 eGFP-delta133p53alpha fluorescence, 24 h; activation: hits give high values; note: nearly all actives have a fitted effect of over 75% in size;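 for activation: cells pre-induced with doxycycline then dosed without doxycycline; 0% = DMSO vehicle and 100% = reference activator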
Method in brief: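 NCI-H358 cells pre-induced 24 h with 10 ng/ml doxycycline for eGFP-delta133p53alpha, plated dox-free and exposed 24 h at 37C to titrated compounds. Fixed, Hoechst-stained; gated GFP peak intensity by laser scanning cytometry, normalized to DMSO (0%) and 57.5 uM 5-azacytidine (100%).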

[2] = BET inhibitor-based combinations targeting novel dependencies in MECOM-rearranged (r) AML: SET-2 cell line (AID 2202231); settings: SET-2 AML cells viability, CellTiter-Glo luminescence, 48 h; viability: hits give low values, concentration not given here; note: nearly all actives have a fitted effect of over 35% in size;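 for viability: plate controls were DMSO treated cells for no effect and wells without cells for full effect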
Method in brief: (§1)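 Readout: CellTiter-Glo luminescence. Exposure: 48 h, 11 concentrations, 500 cells/well. Metric: AUC and within-line Z-AUC after DMSO/empty-well normalization.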

[3] = BET inhibitor-based combinations targeting novel dependencies in MECOM-rearranged (r) AML: OCI-AML3 cell line (AID 2202232); settings: CellTiter-Glo luminescence, 48 h; Potency: OCI-AML3 viability; series mostly up to 46 µM; note: nearly all actives have a fitted effect of over 35% in size
Method in brief: as §1

[4] = BET inhibitor-based combinations targeting novel dependencies in MECOM-rearranged (r) AML: UCSD-AML1 cell line (AID 2202235); settings: UCSD-AML1 AML cells viability, CellTiter-Glo, 48 h; series mostly up to 46 µM; note: nearly all actives have a fitted effect of over 40% in size
Method in brief: (§2)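 Seeding density was 500 cells/well, and drug exposure lasted 48 hr under standard culture conditions. Read-out used CellTiter-Glo reagent with a 15 min room-temperature incubation before luminescence measurement; AUC and Z-AUC summarize the normalized responses.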

[5] = BET inhibitor-based combinations targeting novel dependencies in MECOM-rearranged (r) AML: AML-191 cell line (AID 2202236; note: nearly all actives have a fitted effect of over 35% in size); settings: AML-191 viability, CellTiter-Glo luminescence, 48 h; series mostly up to 46 µM
Method in brief: as §1

[6] = BET inhibitor-based combinations targeting novel dependencies in MECOM-rearranged (r) AML: AML-194 cell line (AID 2202237; note: nearly all actives have a fitted effect of over 40% in size); settings: AML-194 (MECOM-r AML) viability, CellTiter-Glo, 48 h; series mostly up to 46 µM
Method in brief: as §1

[7] = BET inhibitor-based combinations targeting novel dependencies in MECOM-rearranged (r) AML: MV-4-11 cell line (AID 2202233); settings: MV-4-11 AML viability, CellTiter-Glo luminescence, 48 h; series mostly up to 46 µM; note: nearly all actives have a fitted effect of over 45% in size
Method in brief: as §2

[8] = BET inhibitor-based combinations targeting novel dependencies in MECOM-rearranged (r) AML: HNT-34 cell line (AID 2202234); settings: HNT-34 AML viability, CellTiter-Glo luminescence, 48 h; series mostly up to 46 µM; note: nearly all actives have a fitted effect of over 35% in size
Method in brief: as §2
Potency is the fitted concentration of half-maximal effect.

Sequence of Cellular tumor antigen p53 (Homo sapiens) (P04637 whole entry, looked up): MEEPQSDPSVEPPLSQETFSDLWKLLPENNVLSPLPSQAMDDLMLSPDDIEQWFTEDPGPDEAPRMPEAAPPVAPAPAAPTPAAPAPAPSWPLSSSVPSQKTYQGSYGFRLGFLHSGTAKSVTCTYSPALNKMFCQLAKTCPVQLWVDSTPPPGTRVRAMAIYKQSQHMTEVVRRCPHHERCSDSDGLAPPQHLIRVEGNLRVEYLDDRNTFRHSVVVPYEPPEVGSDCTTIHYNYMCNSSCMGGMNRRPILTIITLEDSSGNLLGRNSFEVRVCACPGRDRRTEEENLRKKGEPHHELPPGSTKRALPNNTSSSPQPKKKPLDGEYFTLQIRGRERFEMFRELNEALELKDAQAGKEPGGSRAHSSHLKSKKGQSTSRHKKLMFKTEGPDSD

## Cn1cc(-c2ccc3nnc(Sc4ccc5ncccc5c4)n3n2)cn1
[1]
  activation: -0.663%
[2]
  viability: 107%
[3]
  Potency: inactive
[4]
  Potency: inactive
[5]
  Potency: inactive
[6]
  Potency: inactive

## Oc1ccc(OCc2ccccc2)cc1
[1]
  activation: -16.4% and -11.2%
[2]
  viability: 81.8%
[7]
  Potency: 9.34 µM (active)

## O=C(O)c1cc(=O)c2c(OCC(O)COc3cccc4oc(C(=O)O)cc(=O)c34)cccc2o1
[1]
  activation: 19.8%
[2]
  viability: 114%
[3]
  Potency: inactive
[5]
  Potency: inactive
[6]
  Potency: inactive

## C#CCN[C@@H]1CCc2ccccc21
[1]
  activation: -13.4% and -11.3%
[2]
  viability: 116%
[7]
  Potency: inactive
[8]
  Potency: inactive
[4]
  Potency: inactive
[5]
  Potency: inactive

## Cc1ccc(/C=N/NC(=O)c2ccccc2Oc2ccccc2)o1
[1]
  activation: -11.8%
[2]
  viability: 107%
[3]
  Potency: inactive
[5]
  Potency: inactive
[6]
  Potency: inactive

## CCC(C)(C)C(=O)O[C@H]1C[C@@H](C)C=C2C=C[C@H](C)[C@H](CC[C@@H]3C[C@@H](O)CC(=O)O3)[C@H]21
[1]
  activation: -16.4% and -15.4%
[2]
  viability: 103%
[7]
  Potency: 18.6 µM (active)

## C[C@@H]1CN(CC(=O)Nc2ccc3c(c2)Cc2cccc(-c4cc(=O)cc(N5CCOCC5)o4)c2S3)C[C@H](C)O1
[1]
  Potency: 27.3 µM (active)
[2]
  viability: 86.1%
[7]
  Potency: 14.8 µM (active)

## CCOC(=O)c1ccc(OC(=O)CCCCCN=C(N)N)cc1
[1]
  activation: 31%
[2]
  viability: 106%
[3]
  Potency: inactive
[8]
  Potency: inactive
[4]
  Potency: inactive
[5]
  Potency: inactive
[6]
  Potency: inactive

## CCN(CC)CCCCNc1ncc2c(n1)N(C)C(=O)N(c1c(Cl)c(OC)cc(OC)c1Cl)C2
[1]
  activation: -7.31%
[2]
  Potency: 18.6 µM (active)
[7]
  Potency: 14.8 µM (active)
[8]
  Potency: 10.5 µM (active)

## COc1cc(C(C)C)c(Oc2cnc(NC(CO)CO)nc2N)cc1I
[1]
  activation: -13.5%
[2]
  viability: 99.2%
[3]
  Potency: inactive
[4]
  Potency: inactive
[5]
  Potency: inactive
[6]
  Potency: inactive

## Cc1cccc(N(C)C(=S)Oc2ccc3ccccc3c2)c1
[1]
  activation: 2.82% and 1.76%
[2]
  viability: 85.9%
[3]
  Potency: inactive
[8]
  Potency: inactive
[6]
  Potency: inactive

## CS(=O)(=O)Oc1ccc2c(NC(N)=O)c(C(=O)c3ccc(Cl)cc3Cl)oc2c1
[1]
  activation: -14%
[2]
  viability: 97.1%
[3]
  Potency: inactive
[8]
  Potency: inactive
[4]
  Potency: inactive
[6]
  Potency: inactive

## C#CCC(Cc1cnc2nc(N)nc(N)c2n1)c1ccc(C(=O)N[C@@H](CCC(=O)O)C(=O)O)cc1 (some centres undefined)
[1]
  activation: -21.3%
[2]
  Potency: 0.0019 µM (active)
[7]
  Potency: 0.0053 µM (active)

## Cc1cc2c(cc1CC(=O)c1sccc1S(=O)(=O)Nc1onc(C)c1Cl)OCO2
[1]
  activation: -10% and -11%
[2]
  viability: 68.3%
[7]
  Potency: inactive
[8]
  Potency: inactive
[4]
  Potency: inactive
[5]
  Potency: inactive

## CCCNS(=O)(=O)Nc1ncnc(OCCOc2ncc(Br)cn2)c1-c1ccc(Br)cc1
[1]
  activation: -5.9%
[2]
  viability: 97.8%
[3]
  Potency: inactive
[6]
  Potency: inactive

## CCCCCCCCCCCCCCCC(=O)O[C@H]1[C@@H](O)[C@@H](O)[C@@H]([C@H](NC(=O)[C@@H]2C[C@@H](CCC)CN2C)[C@H](C)Cl)O[C@@H]1SC
[1]
  activation: 17.9%
[2]
  viability: 108%
[7]
  Potency: 16.6 µM (active)

## COc1ccc2c3n(c(=NC(=O)c4cccnc4)nc2c1OC)CCN3
[1]
  activation: -16.5%
[2]
  viability: 112%
[3]
  Potency: 0.235 µM (active)
[8]
  Potency: 0.332 µM (active)
[5]
  Potency: 0.468 µM (active)
[6]
  Potency: 1.18 µM (active)

## N#Cc1ccc(NC(=O)Nc2ccccc2Br)c2n[nH]nc12
[1]
  activation: -2.35%
[2]
  viability: 105%
[3]
  Potency: 14.8 µM (active)
[8]
  Potency: inactive
[4]
  Potency: inactive
[6]
  Potency: inactive

## CN(N=O)C(=O)N[C@@H]1[C@@H](O)[C@H](O)[C@@H](CO)O[C@@H]1O
[1]
  activation: -14.1%
[2]
  viability: 101%
[3]
  Potency: inactive
[8]
  Potency: inactive
[4]
  Potency: inactive
[6]
  Potency: inactive

## CCC(=O)O[C@]1(C(=O)CCl)[C@@H](C)C[C@H]2[C@@H]3CCC4=CC(=O)C=C[C@]4(C)[C@@]3(F)[C@@H](O)C[C@@]21C
[1]
  activation: 6.69% and -0.269%
[2]
  viability: 97.3%
[7]
  Potency: 20.9 µM (active)
[8]
  Potency: 20.9 µM (active)
[4]
  Potency: inactive

## C[C@]1(c2nc3c(C(N)=O)cccc3[nH]2)CCCN1
[1]
  activation: 53.7%
[2]
  viability: 113%
[3]
  Potency: 8.33 µM (active)
[4]
  Potency: inactive
[5]
  Potency: inactive
[6]
  Potency: inactive

## COC[C@H](NC(=O)c1cnc(C)s1)C(=O)N[C@@H](COC)C(=O)N[C@@H](Cc1ccccc1)C(=O)[C@@]1(C)CO1
[1]
  Potency: 17.2 µM (active)
[2]
  Potency: 0.166 µM (active)
[7]
  Potency: 0.0833 µM (active)
[8]
  Potency: 0.0934 µM (active)
[4]
  Potency: 0.132 µM (active)
[5]
  Potency: 0.186 µM (active)
[6]
  Potency: 0.332 µM (active)

## CCn1cc(C(=O)O)c(=O)c2cc(F)c(N3CCN(C)CC3)cc21
[1]
  activation: -2.51% and -35.6%
[2]
  viability: 97.2%
[3]
  Potency: inactive
[4]
  Potency: inactive
[5]
  Potency: inactive
[6]
  Potency: inactive

## O=C1C[C@@H](c2ccc(O)cc2)Oc2cc(O)cc(O)c21
[1]
  activation: -17.7%
[2]
  viability: 109%
[7]
  Potency: inactive
[8]
  Potency: inactive
[4]
  Potency: inactive
[5]
  Potency: inactive
[6]
  Potency: inactive
